Screens as filed in PubChem BioAssay.
In the library only some 2.4% were active in any assay of this set; here they are far more common.
HepG2 viability: counter-screen for TGF-b inhibitors: cytotoxicity in HepG2 cells; HepG2 CAGA-GFP viability, ATP luminescence, 18 h; actives 0.76% (n = 410,000); AID 588856; Potency, µM (highest dose often 46.1 µM), usual class: cytotoxic
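HepG2 CAGA-GFP cells (1000/well, DMEM with 1% FBS) received compound, then TGF-beta at 500 pg/mL final, and were incubated 18 hours at 37 degrees C. Viability was read by CellTiter-Glo luminescence. Media-only wells were set as complete cell-killing and DMSO as no toxicity.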
ATXN2 expr inh: ATXN2 expression inhibition; AID 1745845; HEK-293 ATXN2-luciferase reporter, luminescence, 24 h; Potency, µM (top dose mostly 57 µM), hits mostly inhibitors; actives 0.72% (n = 360,000); further: nearly all actives have a fitted effect of over 55% in size
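qHTS (up to 57 uM final) was run with 24 h compound exposure of reporter cells at 37 °C. Each well was multiplexed: SteadyGlo luminescence measured ATXN2-luciferase expression after a fluorogenic Gly-Phe-AFC viability readout (25 uM final).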
TGFb SMAD3 inh: TGF-b pathway inhibition. AID 588855. actives 1.2% (n = 410,000). HepG2 CAGA-GFP TGF-b/SMAD3 reporter, GFP fluorescence, 18 h; TGF-beta stimulated, 500 pg/mL final. Potency, µM (doses to about 46.1 µM), usual class: inhibitors; further: nearly all actives have a fitted effect of over 65% in size
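GFP signal (ex488/em500-530) from TGF-beta-stimulated HEPG2 CAGA-GFP cells, 500 pg/mL final, 18 h at 37 degrees C in DMEM plus 1% FBS, normalized to unstimulated and DMSO-stimulated controls.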
ATXN viability: reduces viability in counter-screen for ATXN expression inhibitors; Potency, µM (top dose mostly 56.7 µM), hits mostly cytotoxic; S2 cells (HEK-293 line with an ATXN2-luciferase reporter) viability, CellTiter-Fluor protease fluorescence, 24 h; actives 0.49% (n = 400,000); AID 651635; further: nearly all actives have a fitted effect of over 40% in size
Apoferritin bind: binds horse apoferritin like a general anesthetic | P02791 | apoferritin/1-aminoanthracene competitive binding, fluorescence | Potency, µM (doses to about 77.5 µM), hits mostly inhibitors | actives 0.074% (n = 350,000) | AID 485281; further: nearly all actives have a fitted effect of over 20% in size
Target sequence (P02791 2-175 limits assumed): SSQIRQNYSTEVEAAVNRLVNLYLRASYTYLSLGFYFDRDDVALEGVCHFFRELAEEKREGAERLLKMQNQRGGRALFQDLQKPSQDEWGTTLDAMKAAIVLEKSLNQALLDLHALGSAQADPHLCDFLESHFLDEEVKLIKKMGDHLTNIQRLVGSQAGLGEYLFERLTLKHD
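Horse-spleen apoferritin (10 uM) in 50% saturated 1-aminoanthracene in PBS was incubated 10 min at room temperature with compound. Fluorescence (ex 380, em 535 nm) was normalized to free and bound 1-AMA, with concentration-response fitted by a four-parameter Hill equation.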
SKNSH spheroid: SK-N-SH 3D spheroid viability loss; Potency, µM (titrated, usually from 30.7 µM), usual class: inhibitors; AID 1347135; SK-N-SH 3D spheroid viability, PI/Hoechst imaging, 72 h; shares compounds with ATXN2 expr inh; actives 70% (n = 65)
SJ-GBM2 3D tox: lowers viability of SJ-GBM2 3D spheroids | shares compounds with ATXN2 expr inh | SJ-GBM2 3D spheroid viability, PI/Hoechst imaging, 72 h | Potency, µM (doses to about 30.7 µM), most hits filed as inhibitors | actives 80% (n = 65) | AID 1347136
Daoy 3D tox: Daoy 3D spheroid viability loss. shares compounds with ATXN2 expr inh. Daoy 3D spheroid viability, PI/Hoechst imaging, 72 h. Potency, µM (highest dose often 30.7 µM), usual class: inhibitors. actives 50% (n = 65). AID 1347137
TC32 3D casp: TC32 spheroid caspase-3/7 activation, orthogonal screen; shares compounds with ATXN2 expr inh; TC32 3D spheroids, caspase-3/7 fluorescence imaging, 24 h; Potency, µM (top dose mostly 30.7 µM), usual class: inhibitors; actives 30% (n = 65); AID 1347138
TC32 spheroid: TC32 3D spheroid viability loss | shares compounds with ATXN2 expr inh | Potency, µM (top dose mostly 30.7 µM), most hits filed as inhibitors | TC32 3D spheroid viability, PI/Hoechst imaging, 72 h | actives 60% (n = 65)
MG63 3D tox: reduced viability of MG-63 (6-TG R) 3D spheroids, orthogonal test. shares compounds with ATXN2 expr inh. MG-63 (6-TG R) 3D spheroid viability, PI/Hoechst imaging, 72 h. Potency, µM (highest dose often 30.7 µM), hits mostly inhibitors. actives 50% (n = 65). AID 1347140
RD 3D tox: RD 3D spheroid viability loss; shares compounds with ATXN2 expr inh; Potency, µM (series often up to 30.7 µM), hits mostly inhibitors; RD rhabdomyosarcoma 3D spheroid viability, PI/Hoechst imaging, 72 h; actives 50% (n = 65)
Of the large screens only hits and unclear results are named; the others gave an inactive call (follow-up assays come after a bar, where shown). The call rests on the fitted dose curve; in most records, active means well fitted curve in the direction sought with a large enough effect; inconclusive means small, poorly fitted or top-dose-only effect, or another doubt; inactive means no such curve, though single readings can be large; an effect the other way counts as inactive or inconclusive.

COC(=O)N1[C@H](C)C=C[C@]1(Cc1ccccc1)C(=O)NCc1ccc(N(C)C)cc1	none (no result: HepG2 viability, ATXN2 expr inh, TGFb SMAD3 inh, ATXN viability)
CC(=O)OCC(=O)[C@@]12N=C(C)O[C@@H]1C[C@H]1[C@@H]3CCC4=CC(=O)C=C[C@]4(C)[C@H]3[C@@H](O)C[C@@]12C	none (no result: HepG2 viability, TGFb SMAD3 inh, Apoferritin bind) | SKNSH spheroid inactive | SJ-GBM2 3D tox inconclusive | Daoy 3D tox inactive | TC32 3D casp inactive | TC32 spheroid inactive | MG63 3D tox inactive | RD 3D tox inactive
Cc1ccc2cc(C)c(SCC(=O)Nc3ccc(S(=O)(=O)N4CCCC4)cc3)nc2c1	none
CC(=O)O[C@@]12CO[C@H]1C[C@H](O)[C@@]1(C)C(=O)[C@H](O)C3=C(C)[C@@H](OC(=O)C(O)[C@@H](NC(=O)OC(C)(C)C)c4ccccc4)C[C@@](O)([C@@H](OC(=O)c4ccccc4)[C@@H]21)C3(C)C (stereo not given in full)	ATXN2 expr inh inconclusive (no result: HepG2 viability, TGFb SMAD3 inh, ATXN viability, Apoferritin bind) | SKNSH spheroid 0.0256µM | SJ-GBM2 3D tox 0.0046µM | Daoy 3D tox 2.56µM | TC32 3D casp inactive | TC32 spheroid inconclusive | MG63 3D tox 8.1µM | RD 3D tox inconclusive
COc1ccc(NS(=O)(=O)c2ccc3c(c2)CCN3C(=O)CCC(=O)O)cc1Cl	none
Cn1cc(CNCC2CCN(c3ncc(C(=O)NO)cn3)CC2)c2ccccc21	none (no result: HepG2 viability, TGFb SMAD3 inh, ATXN viability, Apoferritin bind) | SKNSH spheroid 0.0204µM | SJ-GBM2 3D tox 0.0256µM | Daoy 3D tox 0.181µM | TC32 3D casp inconclusive | TC32 spheroid 0.0644µM | MG63 3D tox 0.722µM | RD 3D tox 0.323µM
O=C1C2C(c3ccccc3)CC=CC2[C@H](c2ccc(C(F)(F)F)cc2)N1Cc1ccccc1 (stereo not given in full)	ATXN2 expr inh inconclusive, TGFb SMAD3 inh inconclusive (no result: ATXN viability)
Cc1ccc(-c2ncn(-c3ccc(Nc4nccc(-c5cccc(N6CCOCC6)c5)n4)cc3)n2)cn1	ATXN2 expr inh 4.85µM (no result: HepG2 viability, TGFb SMAD3 inh, ATXN viability, Apoferritin bind) | SKNSH spheroid 0.909µM | SJ-GBM2 3D tox 1.62µM | TC32 3D casp inactive | TC32 spheroid inactive | MG63 3D tox inactive | RD 3D tox inconclusive
C/C(=N\Nc1cc(N2CCOCC2)nc(C)n1)c1ccc(F)cc1	ATXN2 expr inh inconclusive, TGFb SMAD3 inh inconclusive
CC(C)C[C@H](NC(=O)[C@H](Cc1ccccc1)NC(=O)c1cnccn1)B(O)O	ATXN2 expr inh 0.0273µM, ATXN viability 50.1µM (no result: HepG2 viability, TGFb SMAD3 inh, Apoferritin bind) | SKNSH spheroid 0.0102µM | SJ-GBM2 3D tox 0.0162µM | Daoy 3D tox 0.0323µM | TC32 3D casp 0.181µM | TC32 spheroid 0.0181µM | MG63 3D tox 0.081µM | RD 3D tox 0.0114µM
COc1cccc(C2c3[nH]c4ccccc4c3C[C@H]3C(=O)N(c4ccccc4C(=O)NCCCN4CCOCC4)C(=O)N23)c1 (stereo not given in full)	none
O=C(NCc1nnc2n1CCN(Cc1ccc(C(F)(F)F)cc1)CC2)c1ccccn1	none (no result: HepG2 viability, ATXN2 expr inh, TGFb SMAD3 inh, Apoferritin bind)
S=C(NCCCc1cnc[nH]1)NCCCN(CCc1ccccc1)c1ccc(Br)cn1	TGFb SMAD3 inh inconclusive (no result: ATXN2 expr inh, ATXN viability, Apoferritin bind)
